Assay [1] can be described thus: inhibitors of TNFa-induced NFkB p65 translocation, primary screen, imaging, HUVEC, MLSMR starter and 10KST1 sets (AID 438;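 active means inhibition above 20% together with a positive visual image hit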;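 further: compound added about 3h40 before a 20 min TNFalpha stimulation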;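 on inhibition: signal is the nuclear over cytoplasmic p65 intensity ratio per well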). Conditions: HUVEC TNFa-induced p65 nuclear translocation; cell count: measured here: nuclei count (cytotoxicity indicator), at 2.08 µM; inhibition: at 2 µM, stronger effect = higher value, 0% TNFa-plus-vehicle, 100% no-TNFa wells.
Assay [2] can be described thus: reduction of polyQ htt aggregates in cells – imaging, exon1htt(103Q)mCFP cells, high-content imaging, primary screen (AID 483;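 active means visual image review flags a hit and inhibition of aggregation exceeds 20%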;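 further: compound exposure lasted 3 days before fixation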;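 on nuclei count: percent of the per-plate median nuclei count of sample wells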). Conditions: exon1htt(103Q)mCFP cell line, aggregate imaging, at 2 µM; inhibition of aggregation: stronger effect = higher value; nuclei count: measured here: cell count, toxicity.
Assay [3] in a line: endothelial E-selectin expression blockers – imaging, HUVEC, immunofluorescence, MLSMR starter and 10KST1 sets, primary screen (AID 487;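 active means visually confirmed hit in the image check and inhibition above 20%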;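 on inhibition: signal is fraction of cell area covered by stained E-selectin grains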;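 on nuclei count: 100% = median nuclei count of all wells on the same plate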). To be noted: HUVEC TNFalpha-induced E-selectin immunofluorescence imaging, at 2 µM; inhibition: stronger effect = higher value; nuclei count: measured here: cell number, toxicity.
The target in assay [4] is Voltage-gated potassium channel subunit beta-2 (Rattus norvegicus) (UniProt P62483). The assay can be described thus: inhibitors of rat Kvbeta2 reductase activity – biochemical, NADPH fluorescence, primary screen (AID 622).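 Further: slope of raw intensity against log time taken from 70 to 1610 s.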 To be noted: recombinant KvBeta, 4-cyanobenzaldehyde reduction, at 10 µM, stronger effect = higher value.
Assay [5] shares this target. The assay can be described thus: enhancers of rat Kvbeta2 NADPH turnover – biochemical, NADPH fluorescence, primary screen (AID 623;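 active means NADPH fluorescence slope more negative than the mean of all samples by about 3 SD, 99.7% confidence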;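 further: fluorescence intensity change per second fitted from 20 to 320 s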). To be noted: Recombinant KvBeta, NADPH fluorescence decrease slope, 10 min; at 10 µM; stronger effect = lower value.
Assay [6] concerns the target Alpha-2C adrenergic receptor (Homo sapiens) (UniProt P18825). The experiment in a line: compounds altering alpha2C-coupled GIRK flux – cell-based, HEK293 alpha2C/GIRK1/2, thallium flux, primary screen (AID 624;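 active means fluorescence slope after compound addition differing from the mean of all screened samples at 99.7% confidence, in either direction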;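 further: slope of fluorescence ratio to pre-addition baseline per second over 15 to 24 s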). Conditions: thallium flux BTC fluorescence, at 10 µM, actives lie on both sides.
Assay [7] can be described thus: blockers of RIG-like receptor reporter activation – cell-based, Sendai virus stimulus, luciferase, 10K MLSCN set, TLR/RLR signaling modifier project, primary screen (AID 602276;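 active means inhibition at or above 50% at 10 µM; inactive means inhibition below 50%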;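 further: firefly luciferase from ISG56 promoter only with Renilla not read in this screen; 0% = Sendai virus plus DMSO and 100% = medium plus DMSO without virus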). To be noted: HEK293 RL24 IRF3 luciferase reporter, at 10 µM, stronger effect = higher value. (A reporter such as luciferase makes a cellular process visible.)
Assay [8] is described as follows: TLR3 IRF3 reporter activation blockers – cell-based, poly I:C stimulus, luciferase, 10K MLSCN set, primary screen (AID 602277;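 active means inhibition of the reporter signal at or above 50%; inactive means inhibition below 50%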). Conditions: HEK293-TLR3 RL24 IRF3 luciferase reporter, at 10 µM, stronger effect = higher value.

Active and inactive are the calls of the source.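 How the source made its calls, unless noted: active means fluorescence slope higher than the sample average by over 3 SD (cut at about -0.22 in these data, passing the limit was not always enough); inactive means the rest.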

As usually defined, the inhibition is the drop in the measured response relative to a control, in per cent.

Sequence of Alpha-2C adrenergic receptor (Homo sapiens) (P18825 whole entry, looked up): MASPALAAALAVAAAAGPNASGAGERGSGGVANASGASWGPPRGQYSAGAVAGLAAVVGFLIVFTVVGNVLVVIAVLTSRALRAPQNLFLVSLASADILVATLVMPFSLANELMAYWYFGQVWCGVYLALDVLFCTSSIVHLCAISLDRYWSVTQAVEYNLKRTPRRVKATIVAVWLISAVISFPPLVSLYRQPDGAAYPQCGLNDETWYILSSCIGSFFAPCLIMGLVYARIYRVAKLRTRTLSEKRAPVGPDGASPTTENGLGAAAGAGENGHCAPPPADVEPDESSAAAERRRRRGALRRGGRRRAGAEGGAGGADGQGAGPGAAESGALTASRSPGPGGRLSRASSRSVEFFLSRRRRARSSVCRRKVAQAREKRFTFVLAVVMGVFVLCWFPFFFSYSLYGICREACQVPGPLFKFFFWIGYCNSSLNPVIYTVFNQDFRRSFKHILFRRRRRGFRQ
Sequence of Voltage-gated potassium channel subunit beta-2 (Rattus norvegicus) (P62483 whole entry, looked up): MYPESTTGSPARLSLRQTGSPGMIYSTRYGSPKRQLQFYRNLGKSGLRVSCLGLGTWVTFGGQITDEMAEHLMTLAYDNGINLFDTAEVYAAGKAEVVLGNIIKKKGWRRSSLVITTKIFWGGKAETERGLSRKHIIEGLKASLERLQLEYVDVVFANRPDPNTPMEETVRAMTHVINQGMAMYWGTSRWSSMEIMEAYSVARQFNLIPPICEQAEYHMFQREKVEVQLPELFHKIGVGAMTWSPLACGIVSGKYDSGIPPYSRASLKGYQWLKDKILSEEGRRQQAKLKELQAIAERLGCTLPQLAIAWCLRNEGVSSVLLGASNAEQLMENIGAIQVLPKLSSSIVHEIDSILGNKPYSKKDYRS

Turning to `Cn1cccc1Cc1nnc(SCC(=O)N2CCOCC2)n1-c1ccc(F)cc1`, the cell count in assay [1] worked out at 585. Moreover, the inhibition in assay [1] is 5.8% (inactive); in assay [3], 55.7% (active); in assay [7] it was 12.2% (inactive); in assay [8], 28.3% (inactive). The inhibition of aggregation in assay [2] is 26.9% (inactive). In addition, the figures for the nuclei count in assay [2] and in assay [3] were 89.6% and 96.2%, respectively. The fluorescence slope in assay [4] is -0.527 (inactive). For the same compound, the NADPH fluorescence slope in assay [5] is -3.5e-05 (inactive). The slope in assay [6] is 0.00693 (inactive).

`CCOC(=O)CSc1nnc(-c2ccc(NS(=O)(=O)c3ccc(C)cc3)cc2)o1`: the cell count in assay [1] came to 813. Besides, the inhibition in assay [1] was -6.7% (inactive); in assay [3], -37.7% (inactive); in assay [7], 8.31% (inactive); in assay [8], 29.4% (inactive). The inhibition of aggregation in assay [2] is -0.7% (inactive). Besides, the nuclei count in assay [2] was found to be 98.9%; in assay [3], 108%. Besides, in assay [4], the fluorescence slope is -0.433 (inactive). Moreover, in assay [5], the NADPH fluorescence slope is -4.4e-05 (inactive). Moreover, the slope in assay [6] is 0.00389 (inactive).

Consider `CC(=O)c1c(C)nn(C(C)CC(=O)O)c1C` (centres undefined), for which the cell count in assay [1] stood at 784. Further, the inhibition was -12.6% (inactive) in assay [1], -27.1% (inactive) in assay [3], 8.2% (inactive) in assay [7] and 19.7% (inactive) in assay [8]. For the same compound, the inhibition of aggregation in assay [2] is 5.2% (inactive). Moreover, the results for the nuclei count in assay [2] and in assay [3] were 114% and 99%, respectively. The fluorescence slope in assay [4] is -0.509 (inactive). Also, the NADPH fluorescence slope in assay [5] was -2.6e-05 (inactive). In addition, the slope in assay [6] was 0.00713 (inactive).

`COC(=O)c1cc2oc(C)cc2n1CC(=O)N(C)c1ccccc1`: the cell count in assay [1] is 370. For the same compound, the inhibition was -0.4% (inactive) in assay [1], -67.6% (inactive) in assay [3], 9.76% (inactive) in assay [7] and 30.2% (inactive) in assay [8]. In addition, the inhibition of aggregation in assay [2] was -4.7% (inactive). Also, the values for the nuclei count in assay [2] and in assay [3] were 108% and 115%, respectively. For the same compound, in assay [4], the fluorescence slope is -0.347 (inactive). In addition, the NADPH fluorescence slope in assay [5] was -4.4e-05 (inactive). The slope in assay [6] was 0.00693 (inactive).

In the case of `CCC(Sc1ncccc1C(=O)O)C(=O)N1CCCC1` (centres undefined), the cell count in assay [1] was 597. Moreover, the inhibition in assay [1] is 10% (inactive); in assay [3], 5% (inactive); in assay [7], 5.91% (inactive); in assay [8], 15.4% (inactive). For the same compound, the inhibition of aggregation in assay [2] was 32.9% (inactive). Besides, the values for the nuclei count in assay [2] and in assay [3] were 93.4% and 116%, respectively. Also, the fluorescence slope in assay [4] is -0.372 (inactive). Further, the NADPH fluorescence slope in assay [5] is -4.6e-05 (inactive). The slope in assay [6] was 0.00559 (inactive).

For the compound `COc1ccc(N2CCN(c3ccc(NC(=O)C4CCCCC4)cc3C#N)CC2)cc1`, the cell count in assay [1] is 676. Also, the inhibition in assay [1] is -0.6% (inactive); in assay [3] it was -14.3% (inactive); in assay [7], 4.18% (inactive); in assay [8] it was 7.51% (inactive). Moreover, the inhibition of aggregation in assay [2] was -30.8% (inactive). Further, the nuclei count in assay [2] came to 104%; in assay [3], 121%. In addition, the fluorescence slope in assay [4] is -0.586 (inactive). Further, the NADPH fluorescence slope in assay [5] is -1.7e-05 (inactive). Also, the slope in assay [6] was 0.00529 (inactive).

With `CCOC(=O)c1c(C)[nH]c(C(=O)COC(=O)C2CC2C)c1C` (centres undefined), the cell count in assay [1] came to 378. For the same compound, the inhibition in assay [1] is 0.3% (inactive); in assay [3] it was -20.9% (inactive); in assay [7], -45.3% (inactive); in assay [8], -115% (inactive). The inhibition of aggregation in assay [2] was -161% (inactive). Besides, the nuclei count came out at 1.8% in assay [2] and 125% in assay [3]. For the same compound, the fluorescence slope in assay [4] was -0.504 (inactive). Further, the NADPH fluorescence slope in assay [5] is -5.4e-05 (inactive). Further, the slope in assay [6] was 0.00548 (inactive).

`Cc1c(C(=O)OCC(C)C)[nH]c2c1C(=O)CC(c1ccco1)C2` (centres undefined): the cell count in assay [1] turned out to be 464. Also, the inhibition in assay [1] was 8.4% (inactive); in assay [3], -91.9% (inactive); in assay [7], 75.6% (active); in assay [8], 76.5% (active). The inhibition of aggregation in assay [2] was -226% (inactive). For the same compound, the nuclei count in assay [2] came to 4%; in assay [3], 96.5%. Further, in assay [4], the fluorescence slope is -0.492 (inactive). Moreover, the NADPH fluorescence slope in assay [5] is -3.2e-07 (inactive). For the same compound, in assay [6], the slope is 0.00635 (inactive).

With `COc1ccc(S(=O)(=O)N2CCSC2c2ccccc2)cc1` (centres undefined), in assay [1], the cell count turned out to be 449. The inhibition in assay [1] is -3.1% (inactive); in assay [3], -84.6% (inactive); in assay [7], -1.99% (inactive); in assay [8], 22.7% (inactive). Besides, in assay [2], the inhibition of aggregation is -10.4% (inactive). For the same compound, the values for the nuclei count in assay [2] and in assay [3] were 106% and 97.9%, respectively. For the same compound, the fluorescence slope in assay [4] was -0.463 (inactive). Besides, in assay [5], the NADPH fluorescence slope was -3.5e-05 (inactive). Further, in assay [6], the slope was 0.00496 (inactive).

Turning to `Cn1cc(-c2nc3ccccc3[nH]2)c2ccccc21`, the cell count in assay [1] was 250. The inhibition in assay [1] is 2.1% (inactive); in assay [3], 55.1% (inactive); in assay [7], -9.53% (inactive); in assay [8] it was -51.2% (inactive). In addition, the inhibition of aggregation in assay [2] is 33.7% (inactive). Moreover, the nuclei count in assay [2] was determined as 82.6%; in assay [3] it was 83.3%. Besides, in assay [4], the fluorescence slope is -0.416 (inactive). Further, the NADPH fluorescence slope in assay [5] is -6e-05 (inactive). The slope in assay [6] is 0.00369 (inactive).

As for `COc1ccccc1CNC(=O)C1CCC(CNc2c(N3CCOCC3)c(=O)c2=O)CC1` (centres undefined), in assay [1], the cell count is 739. The inhibition was -14.6% (inactive) in assay [1], -1.3% (inactive) in assay [3], 1.39% (inactive) in assay [7] and 17.5% (inactive) in assay [8]. Further, the inhibition of aggregation in assay [2] is 22.5% (inactive). In addition, the nuclei count in assay [2] stood at 105%; in assay [3], 122%. For the same compound, the fluorescence slope in assay [4] is -0.592 (inactive). The NADPH fluorescence slope in assay [5] was -3e-05 (inactive). Also, in assay [6], the slope is 0.00599 (inactive).

For the compound `COc1cccc(NC(=O)N[C@@H](Cc2ccccc2)C(=O)O)c1`, the cell count in assay [1] worked out at 565. Besides, the inhibition in assay [1] was -9.8% (inactive); in assay [3], -37% (inactive); in assay [7], 6.12% (inactive); in assay [8] it was 15.1% (inactive). For the same compound, the inhibition of aggregation in assay [2] was -6.9% (inactive). Also, the nuclei count in assay [2] came out at 103%; in assay [3], 100%. The fluorescence slope in assay [4] is -0.591 (inactive). In addition, the NADPH fluorescence slope in assay [5] is -3.6e-05 (inactive). For the same compound, the slope in assay [6] is 0.00635 (inactive).

Turning to `Cn1c(SCC(=O)N2CCN(c3cccc(Cl)c3)CC2)nnc1-c1ccncc1`, the cell count in assay [1] worked out at 689. For the same compound, the inhibition in assay [1] was -5.1% (inactive); in assay [3], -92% (inactive); in assay [7], 1.74% (inactive); in assay [8], -27.2% (inactive). Also, the inhibition of aggregation in assay [2] was -15% (inactive). For the same compound, the nuclei count in assay [2] came to 104%; in assay [3], 142%. The fluorescence slope in assay [4] is -0.373 (inactive). Further, in assay [5], the NADPH fluorescence slope was 2.3e-06 (inactive). Moreover, the slope in assay [6] was 0.00664 (inactive).

Turning to `COC(=O)c1sc(N)c(C(=O)OC)c1CSc1nc2sc3c(c2c(=O)n1C)CCC3`, the cell count in assay [1] was determined as 428. For the same compound, the inhibition in assay [1] was 14.1% (inactive); in assay [3] it was 2.9% (inactive); in assay [7], -6.85% (inactive); in assay [8], 15% (inactive). The inhibition of aggregation in assay [2] is -20% (inactive). Also, the nuclei count in assay [2] was determined as 104%; in assay [3], 111%. Further, in assay [4], the fluorescence slope was -0.524 (inactive). In addition, the NADPH fluorescence slope in assay [5] was -6.8e-06 (inactive). Besides, the slope in assay [6] was 0.00788 (inactive).

The record behind these values is PubChem BioAssay.
